Results taken from PubChem BioAssay (EPA / NIEHS).
Records with an inconclusive call do not appear. The source made the active and inactive calls. Rule for the calls: active = hit-call score of the fitted dose curve at least 0.9, where 1 is the maximum; inconclusive = response in the unintended direction; inactive = score below 0.9.

The molecules below were run against rat Thyrotropin Releasing Hormone Receptor (TRH), Trhr (gene 25570) (UniProt Q01717) (assay: NVS_GPCR_rTRH: NovaScreen (NVS) G Protein-Coupled Receptor Assay for rat Thyrotropin Releasing Hormone Receptor (TRH) (AID 2283329);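 note: hit means lower bound tracer signal versus DMSO baseline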).
rat Thyrotropin Releasing Hormone Receptor (TRH), Trhr (gene 25570), sequence (Q01717 whole entry, looked up): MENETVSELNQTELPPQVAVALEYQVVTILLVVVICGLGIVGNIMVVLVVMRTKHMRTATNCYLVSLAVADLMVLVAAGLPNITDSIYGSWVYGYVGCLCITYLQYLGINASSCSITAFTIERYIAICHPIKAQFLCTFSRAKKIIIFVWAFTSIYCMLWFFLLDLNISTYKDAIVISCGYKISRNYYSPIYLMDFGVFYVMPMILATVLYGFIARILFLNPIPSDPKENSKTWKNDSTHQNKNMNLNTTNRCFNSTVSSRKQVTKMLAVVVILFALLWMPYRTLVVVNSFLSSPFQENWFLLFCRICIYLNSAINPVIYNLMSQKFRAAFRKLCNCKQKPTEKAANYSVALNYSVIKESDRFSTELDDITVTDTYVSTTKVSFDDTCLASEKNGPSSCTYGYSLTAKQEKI
Experimental: NVS_GPCR_rTRH is a biochemical, single-readout assay that uses extracted gene-proteins from Rat forebrain membranes in a tissue-based cell-free assay. Measurements were taken 4 hours after chemical dosing in a 48-well plate.NVS_GPCR_rTRH is one of one assay component(s) measured or calculated from the NVS_GPCR_rTRH assay. It is designed to make measurements of radioligand binding, a form of binding reporter, as detected with scintillation counting signals by Filter-based radiodetection technology.Data from the assay component NVS_GPCR_rTRH was analyzed into 1 assay endpoint. This assay endpoint, NVS_GPCR_rTRH, was analyzed in the positive analysis fitting direction relative to DMSO as the negative control and baseline of activity. Using a type of binding reporter, loss-of-signal activity can be used to understand changes in the binding as they relate to the gene Trhr. Furthermore, this assay endpoint can be referred to as a primary readout, because the performed assay has only produced 1 assay endpoint. To generalize the intended target to other relatable targets, this assay endpoint is annotated to the gpcr intended target family, where the subfamily is rhodopsin-like receptor.
Binding assays used specific radioligands (tritiated, iodinated) with non-radioactive competitive displacement ligands in agonist or antagonist protocols (as indicated) and various reference compounds and inhibitors to titrate specific binding to receptors and transporters. Most enzyme assays (CYPs, kinases, phosphatases, proteases, HDACs) used recombinant protein and specific substrates (fluorescence mostly, some colorimetric and radioactive) and inhibitors, followed by a biochemical separation of substrate and product. All assays for the biochemical HTS were initially run in duplicate at a single concentration (10 uM for CYP450 assays and 25 uM for all others). […] Each assay was run with positive and negative controls, and concurrent controls on every plate. The follow-up (secondary) screen tested active chemical-pairs in concentration series, as well as a few additional assays not tested in the primary screen, some selected negative inactives, and several cases re-run in the concentration series for confirmatory purposes.

Question: For `CCCCOC(=O)C(C)O` (stereo unspecified), which outcome is on record?
Answer: inactive

Question: For `CCCCOC(=O)[C@H](C)O`, which outcome is on record?
Answer: inactive

Question: For `CC(C)(C)c1cc(Cc2cc(C(C)(C)C)c(O)c(C(C)(C)C)c2)cc(C(C)(C)C)c1O`, which outcome is on record?
Answer: inactive

Question: `O=C(c1ccccc1)c1ccc(O)cc1O` was tested. Which outcome did it give?
Answer: inactive

Question: `CCN=c1cc2oc3cc(NCC)c(C)cc3c(-c3ccccc3C(=O)OCC)c-2cc1C` was tested. Which outcome did it give?
Answer: inactive

Question: How did the outcome turn out when `CCN=C1C=CC(=C(c2ccc(N(CC)CC)cc2)c2ccc(N(CC)CC)cc2)c2ccccc21` was run?
Answer: inactive

Question: How did the outcome turn out when `CCC(Cc1c(I)cc(I)c(N)c1I)C(=O)O` (stereo unspecified) was run?
Answer: inactive

Question: `Cc1ccc([N+](=O)[O-])c(C)c1` was tested. Which outcome did it give?
Answer: inactive

Question: `CCCCCCCC/C=C\CCCCCCCC(=O)OCC(O)CO` (stereo unspecified) was tested. Which outcome did it give?
Answer: inactive

Question: Which outcome does the source give for `COCCOCCC[Si](C)(O[Si](C)(C)C)O[Si](C)(C)C` here?
Answer: inactive

Question: Which outcome does the source give for `C[C@]12CC[C@H]3C(=CCc4cc(O)ccc43)[C@@H]1CCC2=O` here?
Answer: inactive
